Results on 14 compounds are retold here after PubChem BioAssay (NCI).

About 83,000 compounds went through this panel and 20% of them were active in at least one assay; those are over-represented in the sample as a whole.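 Single-dose data. Exposure time 48 hours. Values below 10 considered active.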 A number with no mark means an inactive call. Activity calls are given as the source filed them.

Common to all, as to assay: NCI-60 one-dose screen, 48 h (100 = growth as untreated, 0 = no growth, -100 = all killed)
Holding throughout (settings): 10 µM unless noted

For assay [1], the system named is HCT-15 colon.
Assay [2] deals with HT29 colon.
For assay [3], the system named is SNB-75 CNS.
Assay [4] relates to SNB-19 CNS.
Assay [5] has as its system U251 CNS.
For assay [6], the system named is PC-3 prostate.
Assay [7] has as its system SK-MEL-5 melanoma.
For assay [8], the system named is UACC-62 melanoma.
For assay [9], the system named is LOX IMVI melanoma.
Assay [10] relates to SK-MEL-28 melanoma.

`CC(C)c1nc(N(C)S(C)(=O)=O)nc(-c2ccc(F)cc2)c1/C=C/C(=O)C[C@@H](O)CC(=O)O`: the growth in assay [1] was 108%; in assay [2], 85.6%; in [3] it was 91.4%; in [4] it was 105%; in [5], 105%; in assay [6] it was 97.6%. The growth in assay [7] was 105%; in assay [8], 99.5%; in [9], 101%; in assay [10], 112%.

Regarding `N#CSCc1cc(Cl)c(CSC#N)cc1Cl`, the growth is 31.9% in assay [1]; 40.6% in assay [2]; 47.9% in assay [3]; 89% in assay [4]; 106% in assay [5]; 75.8% in assay [6]. Moreover, the growth in assay [7] was 48.5%; in assay [8], 71.1%; in assay [9], 30.5%; in assay [10], 87.9%.

On to `CCOc1ccc(N2C(=O)CCSC2=S)cc1`, for which the growth in [1] is 101%; in assay [2] it was 106%; in [3], 90.5%; in assay [4], 94.7%; in [5], 102%; in [6], 93.3%. Also, the growth is 98.9% in [7], 91.9% in [8], 96.5% in [9] and 108% in assay [10].

For `Cc1c(C(=O)C(SC(=S)N2CCOCC2)SC(=S)N2CCOCC2)nnn1-c1ccc([N+](=O)[O-])cc1`, the growth in assay [1] was 89.3%; in assay [2], 92.3%; in assay [3], 94.2%; in [4] it was 96.3%; in [5], 95.3%; in [6], 96.1%. Besides, the growth in assay [7] is 107%; in assay [8], 88%; in [9], 108%; in assay [10], 103%.

As to `CC/C(=C(/c1ccc(Cl)cc1)c1ccc(OCCCN(C)C)cc1)c1ccc(OC)cc1`, the growth was 12.8% in assay [1]; 1.68% (active) in assay [2]; 81% in assay [3]; 82.8% in assay [4]; 6.12% (active) in assay [5]; 49.3% in assay [6]. The growth in [7] was 63.4%; in assay [8], 104%; in [9] it was 16.6%; in assay [10], 76.6%.

With `CCN(CC)CCCNc1cc(OC)cc2cccnc12`, the growth in [1] is 99.7%; in [2], 91.6%; in assay [3] it was 111%; in assay [4], 109%; in assay [5], 94.8%; in assay [6], 93.8%. Also, the growth was 95.3% in assay [7], 110% in assay [8], 97.2% in assay [9] and 126% in [10].

With `O=C(COc1ccc(/C=C2\Oc3ccccc3C2=O)cc1)Nc1nccs1`, the growth in assay [1] is 104%; in [2], 107%; in [3], 51.3%; in assay [4] it was 102%; in assay [5], 90.9%; in assay [6], 78.7%. In addition, the growth is 105% in assay [7], 90.6% in assay [8], 85.1% in assay [9] and 129% in assay [10].

Consider `C#C[C@]1(O)CC[C@H]2[C@@H]3CC=C4c5sc(-c6cccc(C)c6)nc5CC[C@]4(C)[C@H]3CC[C@@]21C`, for which the growth in assay [1] is 56.6%; in assay [2] it was 38.8%; in assay [3] it was 13.8%; in assay [4], 86.7%; in assay [5], 71.8%; in [6], 40.5%. The growth was 82.5% in assay [7], 77.3% in [8], 55% in assay [9] and 55.9% in assay [10].

Turning to `O=C(Nc1ccc(Oc2cccc(F)c2)c(Cl)c1)c1cnccn1`, the growth in assay [1] is 31.2%; in [2] it was 9.13% (active); in assay [3] it was 0.855% (active); in [4], 40.4%; in assay [5], 25.7%; in assay [6], 16.7%. Further, the growth in assay [7] is 9.61% (active); in assay [8], 33.5%; in assay [9], 43.9%; in assay [10], 60.6%.

On to `N/C(=N\c1nc2ccccc2s1)NC(=O)Nc1ccccc1`, for which the growth is 23.4% in assay [1]; 14.3% in assay [2]; 31.4% in assay [3]; 32.1% in assay [4]; 21% in [5]; 57.1% in assay [6]. Moreover, the growth in assay [7] was 32.5%; in assay [8], 21%; in assay [9], 34.7%; in assay [10] it was 72.3%.

Consider `O=C1c2c(c3c4cc(F)ccc4oc3c3[nH]c4ccccc4c23)C(=O)N1O`, for which the growth is 33.2% in assay [1]; 31.4% in assay [2]; 10.3% in [3]; 26.7% in assay [4]; 24.5% in assay [5]; 32.3% in assay [6]. For the same compound, the growth is -30% (active) in assay [7], 3.37% (active) in assay [8], -25.3% (active) in [9] and 29% in [10].

For the compound `Cn1ccnc1C(=O)/C=C/c1ccc(C(=O)Nc2ccccc2F)cc1`, the growth in assay [1] was 14.2%; in assay [2], 10.9%; in [3], 56.2%; in assay [4], 21.1%; in assay [5], 10.5%; in assay [6] it was 25.1%. In addition, the growth in assay [7] was 83.7%; in assay [8], 37.3%; in assay [9] it was -41.1% (active); in [10], 59.2%.

With `COc1cc(/C=N/NC(=O)c2ccc3nc(-c4ccc(Cl)cc4)[nH]c3c2)cc(OC)c1OC`, the growth in assay [1] is 96%; in [2], 39.9%; in [3] it was 86.6%; in assay [4], 71%; in assay [5], 53.2%; in assay [6] it was 59.9%. For the same compound, the growth in [7] was 41.9%; in assay [8] it was 28.7%; in assay [9], 50.6%; in assay [10], 46.5%.

For the compound `O=c1c2cccc3c(N4CCOCC4)ccc(c32)c2nc3ccccc3n12`, the growth in assay [1] is 81%; in [2], 93.7%; in assay [3] it was 79.1%; in assay [4], 95.8%; in [5], 90.7%; in assay [6] it was 99.9%. For the same compound, the growth is 73.4% in assay [7], 62.1% in assay [8], 84.8% in assay [9] and 107% in assay [10].
